VDR inh: vitamin D3 receptor (human) inhibition. P11473. VDR-SRC2-3 peptide fluorescence polarization, 2 h. Potency, µM, for inactives: max response, negative = inhibition, actives largely listed as inhibitors. hit rate 0.93% among 400,000; further: potency means the concentration at half of the fitted maximal effect
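Compounds are added to VDR with labelled SRC2-3 coactivator peptide and held 2 h at room temperature. Inhibition of the VDR–peptide interaction is then read as a change in fluorescence polarization.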
Sfp PPTase inh: Sfp phosphopantetheinyl transferase inhibition. Q9F4F7. Biochemical Sfp PPTase activity, qHTS. Potency, µM, without a hit: largest response in the series, negative = inhibition, hits mostly inhibitors. hit rate 3.5% among 310,000. AID 1490;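 further: the enzyme is Sfp with the accession as filed and its product quenches rhodamine fluorescence; potency means the concentration at half of the fitted maximal effect; 0% = enzyme reaction without inhibitor and -100% = no enzyme wells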
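Step 1, compound plus 15 nM Sfp-PPTase, 15 min, room temperature. Step 2, add rhodamine-CoA (5 uM) and BHQ-2-YbbR (12.5 uM). Step 3, read 525/598 nm fluorescence at 0 and 30 min.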
Mm-Cpn inhibitor: blocks the Methanococcus maripaludis chaperonin Mm-Cpn. Potency, µM (series often up to 76.9 µM), for inactives: at the top dose activity, negative = inhibition, usual class: inhibitors. hit rate 0.031% among 330,000. purified Mm-Cpn ATPase, ADP Transcreener TR-FRET; further: potency means the concentration at half of the fitted maximal effect; nearly all actives have a fitted effect of over 80% in size
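ATPase turnover read by TR-FRET ADP competition (Eu cryptate antibody/ADP-d2, 665/590 nm): 10uM ATP final, 25nM Mm-CPN final, 30 min 37degC after 10-min compound preincubation, pH 7.4 Tris/KCl/MgCl2/DTT buffer.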
PLK1 PBD block: blocks phosphopeptide binding to human PLK1 polo-box domain; P53350; Plk1 PBD binding of FITC phosphopeptide, fluorescence polarization; Potency, µM, for the others: max response, negative = inhibition, hits mostly inhibitors; hit rate 2.8% among 360,000; further: potency means the concentration at half of the fitted maximal effect; series mostly up to about 57 µM; nearly all actives have a fitted effect of over 65% in size
Target sequence (P53350 whole entry, looked up, the tested form may be a part): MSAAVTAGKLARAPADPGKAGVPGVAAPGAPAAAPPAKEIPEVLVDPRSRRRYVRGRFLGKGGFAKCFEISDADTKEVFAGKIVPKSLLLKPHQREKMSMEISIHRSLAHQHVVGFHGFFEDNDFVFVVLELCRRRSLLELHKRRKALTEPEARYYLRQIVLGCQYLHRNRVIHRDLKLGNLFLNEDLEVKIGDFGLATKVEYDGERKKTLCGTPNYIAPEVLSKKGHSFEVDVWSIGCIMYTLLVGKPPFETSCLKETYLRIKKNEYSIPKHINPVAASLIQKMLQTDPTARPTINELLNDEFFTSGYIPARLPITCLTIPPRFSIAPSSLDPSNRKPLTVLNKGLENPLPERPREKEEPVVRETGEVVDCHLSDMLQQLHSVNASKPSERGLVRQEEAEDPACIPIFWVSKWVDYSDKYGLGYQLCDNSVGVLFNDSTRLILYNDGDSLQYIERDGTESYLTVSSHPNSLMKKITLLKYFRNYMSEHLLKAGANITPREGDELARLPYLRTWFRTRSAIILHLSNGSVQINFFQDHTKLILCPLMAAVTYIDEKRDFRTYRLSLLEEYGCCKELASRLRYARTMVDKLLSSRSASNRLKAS
G9a block: inhibitors of human histone lysine methyltransferase G9a; G9a H3K9 monomethylation, AlphaScreen, 2 h; hit rate 8.8% among 350,000; AID 504332; Q96KQ7; Potency, µM (doses to about 102 µM), for inactives: at the highest dose activity, negative = inhibition, most hits filed as inhibitors; further: potency means the concentration at half of the fitted maximal effect; nearly all actives have a fitted effect of over 75% in size
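Quantitative HTS format: methyltransferase activity on a biotin-tagged H3K9 peptide is measured by AlphaScreen, using a rabbit anti-monomethyl-H3K9 antibody with streptavidin donor and anti-IgG acceptor beads. Final levels are 20 nM enzyme, 500 nM peptide, 20 uM SAM; 2 h RT.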
CCT chaperon mod: changes cytosolic chaperonin activity | purified chaperonin ATPase assay, HTRF ADP detection, 30 min | activity change, % (test concentration not listed), hits read low | hit rate 0.3% among 360,000 | AID 651819; in the data active means activity change below about -30%
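First, chaperonin was dispensed at 40 nM or 20 nM final depending on batch activity. Next, compounds were pinned at 76 uM and ATP added at 10 uM. After 30 min at 37 °C, ADP detection reagents ran 30 min at ambient temperature.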
Active calls of the source: *; ? = inconclusive; . = no result given; [ ] = remark or other dose. Shown are actives, neighbours in structure and some others; about 10% of the full set was active somewhere. Unless noted, the call rests on the fitted dose curve; in most records, active means well fitted curve in the direction sought with a large enough effect; inconclusive means small, poorly fitted or top-dose-only effect, or another doubt; inactive means no such curve, though single readings can be large; an effect the other way counts as inactive or inconclusive. Unless noted, on the % scale 0 is the no-effect control and ±100 the full control effect.

SMILES	VDR inh	Sfp PPTase inh	Mm-Cpn inhibitor	PLK1 PBD block	G9a block	CCT chaperon mod
CC(C)(C)OC(=O)N1CCC(c2c(C(=O)NCCN3CCC(Cc4ccccc4)CC3)cnn2-c2ccccc2)CC1	14.8%	.	.	.	?	.
O=C1/C(=C/c2cccs2)N=C(c2cccs2)N1Nc1ccccc1	-10.4%	3.9%	1.6%	-22.6%	50.1µM*	-0.2
CC(C)Nc1nc(NC(N)=S)nc(NC(C)C)n1	-11.6%	-3.1%	0.9%	-13.8%	2.51µM*	-2.6
COC(=O)c1ccccc1NC(=O)c1cc(-c2ccco2)on1	-9.1%	3.0%	-1.9%	-18.0%	39.8µM*	-4.3
Cc1ccc(C(=O)CSc2nnc(-c3cccs3)n2C)o1	-28.3%	-3.9%	-3.0%	-17.6%	50.1µM*	0.1
CCCCOc1ccc(C(=O)N(Cc2ccco2)Cc2ccco2)cc1	-20.6%	.	.	.	-29.5%[59 µM]	.
Cc1ccc(C(=O)Oc2ccc(/C=C3\C(=N)N4N=C(N5CCOCC5)SC4=NC3=O)cc2)cc1	-27.0%	-22.8%	-4.7%	26.7µM*	21.6%	-2.5
CCOC(=O)c1oc2ccc(S(=O)(=O)n3nc(-c4cc(OC)cc(OC)c4)cc3N)cc2c1C	-15.2%	.	.	.	-2.7%[59 µM]	.
Fc1ccc(Nc2ncncc2-c2ccccc2C(F)(F)F)cc1	?	79.4µM*	.	.	-21.4%[0.501 µM]	.
Cc1cc(C)c(-c2cc([C@H](C)O/N=C3/[C@H]4OC4[C@@H](O)[C@H]4[C@H]3CCn3c(=O)n(-c5ccccc5)c(=O)n34)on2)c(C)c1 (some centres not stated)	.	-4.2%	.	.	.	.
COc1ccccc1OCCn1c(=O)n(C)c2ccccc21	-4.1%	13.6%	-2.2%	-0.2%	38.6%[12.7 µM]	0.6
CCC1CN(C(=O)N2CCC(C(=O)Nc3cc(C)ccc3C)CC2)c2ccccc2O1 (configuration not stated)	1.4%	.	.	.	-37.6%[59 µM]	.
CC(=O)OCC(CO)OC(C)=O (configuration not stated) (tested in a mixture with another compound)	-1.1%	0.2%	.	.	.	.
CCN(CC)c1ccc(NC(=O)COC(=O)CCc2cc(OC)c(OC)c(OC)c2)cc1	.	.	.	-6.0%	.	0.5
O=S(=O)(c1ccc(F)cc1)N1CCN(CC(O)COCc2cccs2)CC1 (configuration not stated)	0.1%	-6.3%	-2.7%	-2.5%	31.6µM*	-1.4
O=S1(=O)N=C2CCCCCN2C(c2ccc(F)cc2)N1 (configuration not stated)	0.5%	-2.3%	1.9%	1.1%	2.7%	0.7
NC(=O)CSc1ncc2c(n1)-c1ccccc1N(Cc1ccc(F)cc1)S2(=O)=O	12.6%	.	.	.	0.8%[59 µM]	.
CCCc1nc(SCC(=O)NCc2ccco2)c2c(=O)n(C)c(=O)n(C)c2n1	-22.5%	-0.1%	0.1%	-4.4%	44.7µM*	-2.7
CCOC(=O)c1c(/N=C/N(C)C)sc(C=O)c1-c1ccccc1	1.0%	11.8%	-7.2%	-3.1%	6.9%	-1.5
CCCn1c(SCC(=O)NCc2ccc(F)cc2)n[nH]c1=O	3.4%	19.8%	-5.1%	21.2µM*	1.9%	-2.6
O=C1NC(c2ccc(-c3ccccc3[N+](=O)[O-])o2)C(C(=O)c2ccc(F)cc2)C(O)(C(F)(F)F)N1 (configuration not stated)	-2.5%	-12.5%	0.1%	0.1%	?	0.1
COc1ccc(O[C@H]2C=C[C@@H](c3ccccc3)O[C@H]2CO/N=C\C[C@@H]2C=C[C@H](OC(C)=O)[C@H](COC(C)=O)O2)cc1	.	12.5%	.	.	.	.
O=C(CSc1nc2ccccc2nc1Cc1ccc(Cl)cc1)N1CCCCC1	3.9%	.	.	.	-25.0%[59 µM]	.
Cc1ccc(C(=O)Nc2ccc(S(=O)(=O)O)c3cc(S(=O)(=O)O)cc(S(=O)(=O)O)c23)cc1NC(=O)c1cccc(NC(=O)Nc2cccc(C(=O)Nc3cc(C(=O)Nc4ccc(S(=O)(=O)O)c5cc(S(=O)(=O)O)cc(S(=O)(=O)O)c45)ccc3C)c2)c1	22.4µM*	-2.7%	.	.	0.282µM*	.
Cc1ccc(C)c(C(C)NC(=O)c2ccc(Br)o2)c1 (configuration not stated)	-11.4%	50.1µM*	-3.8%	-19.8%	50.1µM*	-2.2
Cc1cccc(OCC(=O)Nc2c(C(=O)N3CCN(c4ccccc4F)CC3)oc3ccccc23)c1	9.3%	.	.	.	?	.
